High-throughput results: PubChem, The Scripps Research Institute Molecular Screening Center
PPARg SRC1 recr = promotes SRC-1 coactivator recruitment by human PPARgamma; P37231; PPARgamma-SRC-1 coactivator recruitment biochemical assay; activation, % at 8 µM; 200,000 compounds, 0.41% hits; in the data active = activation above about 19%;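 note: 0% = DMSO and 100% = reference agonist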
Target sequence (P37231 whole entry, looked up): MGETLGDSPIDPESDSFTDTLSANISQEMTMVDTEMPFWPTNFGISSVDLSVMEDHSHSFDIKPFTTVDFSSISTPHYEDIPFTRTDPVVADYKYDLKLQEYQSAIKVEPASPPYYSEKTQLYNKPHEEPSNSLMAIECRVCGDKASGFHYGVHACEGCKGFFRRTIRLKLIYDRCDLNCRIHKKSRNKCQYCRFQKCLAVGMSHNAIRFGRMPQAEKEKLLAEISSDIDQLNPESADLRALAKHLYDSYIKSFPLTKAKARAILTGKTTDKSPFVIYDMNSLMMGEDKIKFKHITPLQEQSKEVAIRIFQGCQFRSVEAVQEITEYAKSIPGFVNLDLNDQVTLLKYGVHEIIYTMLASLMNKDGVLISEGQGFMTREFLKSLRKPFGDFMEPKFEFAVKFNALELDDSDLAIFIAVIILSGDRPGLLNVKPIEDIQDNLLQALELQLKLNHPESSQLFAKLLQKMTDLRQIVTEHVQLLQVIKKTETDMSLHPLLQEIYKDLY
SRC1 TRFRET art = counter-screen for PPARgamma SRC-1 recruitment agonists: TR-FRET artefact. TR-FRET detection artefact counter-screen, emission ratio; stronger effect = higher value. TR-FRET ratio at 8 µM. 99,000 compounds, 0.34% hits. AID 1051; in the data active = TR-FRET ratio above about 2300
TR-FRET SRC-2 ct = counter-screen for PPARgamma SRC-2 recruitment agonists: TR-FRET artefact | stronger effect = higher value | TR-FRET ratio at 8 µM | 200,000 compounds, 0.4% hits | AID 1049
SRC3 TRFRET art = flags TR-FRET format artefacts in PPARgamma SRC-3 recruitment agonist screen | TR-FRET artefact counter-screen, PPARgamma/SRC-3 format; stronger effect = higher value | TR-FRET ratio at 8 µM | AID 1048 | 99,000 compounds, 0.39% hits
PPARg SRC-3 ag = PPARgamma-driven SRC-3 recruitment agonism; P37231; AID 731; 200,000 compounds, 0.26% hits; activation, % at 8 µM; biochemical PPARgamma/SRC-3 coactivator recruitment assay; in the data active = activation above about 23%;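 note: 0% = DMSO and 100% = reference agonist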
PPARg SRC-2 ag = PPARgamma-driven SRC-2 recruitment agonism; P37231; PPARgamma LBD-SRC-2 recruitment, biochemical; activation, % at 8 µM; 200,000 compounds, 0.34% hits; AID 1032; in the data active = activation above about 22%;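 note: 0% = vehicle and 100% = reference agonist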
PPARg SRC2 ag = human PPARgamma SRC-2 recruitment agonism, confirmation | shares compounds with PPARg SRC-3 ag | biochemical SRC-2 recruitment by PPARgamma | activation, % at 8 µM | 790 compounds, 52% hits; in the data active = activation above about 22%;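 note: 0% = vehicle alone and 100% = reference agonist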
PPARg SRC1 ag = human PPARgamma SRC-1 recruitment agonism, confirmation; shares compounds with PPARg SRC-3 ag; PPARgamma–SRC-1 coactivator recruitment biochemical assay; activation, % at 8 µM; 790 compounds, 43% hits; in the data active = activation above about 20%;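 note: 0% = vehicle wells and 100% = reference agonist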
PPARg SRC3 ag = human PPARgamma SRC-3 recruitment agonism, confirmation; activation, % at 8 µM; shares compounds with PPARg SRC-3 ag; biochemical PPARgamma-SRC-3 coactivator recruitment, agonist mode; 790 compounds, 29% hits; in the data active = activation above about 24%;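 note: 0% = vehicle wells and 100% = reference agonist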
The depositor's hits bear a star; · = no result given. An excerpt weighted towards active compounds, which were near 0.9% of everything screened. Cut-off read from the data, not from the text of the source, unless noted: active = TR-FRET ratio above about 2000; inactive = the rest.

SMILES	PPARg SRC1 recr	SRC1 TRFRET art	TR-FRET SRC-2 ct	SRC3 TRFRET art	PPARg SRC-3 ag	PPARg SRC-2 ag	PPARg SRC2 ag	PPARg SRC1 ag	PPARg SRC3 ag
NS(=O)(=O)c1ccc(CCNC(=O)c2cc(-c3ccccn3)nc3ccc(Br)cc23)cc1	22*	2153	1850	2530*	15	11	5	5	6
CCOC(=O)/C(C#N)=C\C=C1C=CN(C)C=C1	24*	·	1925	·	21	32*	15	9	9
Cc1ccc(C)n1-c1ccc(-c2nnc3n2CCCCC3)s1	27*	·	1802	·	12	11	23*	22*	14
COc1ccc(C2CC(c3ccccc3)=NN2C(=O)COC(=O)c2cc(S(=O)(=O)N3CCOCC3)ccc2Cl)cc1 (configuration not stated)	-1	2224	2080*	1778	4	-7	·	·	·
O=C(CCCCCn1c(=S)[nH]c2cc3c(cc2c1=O)OCO3)N1CCN(C(=O)c2ccco2)CC1	13	·	1629	·	26*	32*	-1	-1	2
O=c1c2cn[nH]c2nc(SCc2cc(=O)n3cc(Br)ccc3n2)n1-c1ccc(Br)cc1	33*	3354*	2457*	2853*	22	36*	28*	19	20
CC(O)CNc1nc2ccccc2n1CC(=O)NCCc1ccc(Cl)cc1 (configuration not stated)	2	·	1549	·	3	6	·	·	·
Nc1ccc(-c2nc3ccc(N)cc3[nH]2)cc1	31*	2123	1836	2018	8	18	3	12	3
O=C(CSc1ncccn1)NN=C1CCCCCC1	1	1800	1608	1638	3	6	·	·	·
O=C(C1CCN(C2CCN(Cc3ccc4c(c3)CCO4)CC2)CC1)N1CCOCC1	0	1515	1459	1470	-6	6	·	·	·
O=C1c2ccccc2C(=O)N1Cc1ccc2c(c1)OCO2	-6	·	1414	·	-7	-6	·	·	·
COc1ccc(/C(C)=N/N=C2/NC(=O)CC(C(=O)O)S2)cc1 (configuration not stated)	-8	1477	1565	1614	-1	-3	·	·	·
O=C(c1ccc2c(c1)OCO2)N1CCN(c2ccccc2)CC1	4	·	1552	·	26*	13	1	3	3
O=C(Nc1ccc(N2CCOCC2)cc1)c1ccc([N+](=O)[O-])cc1	-2	1641	1552	1537	-6	-6	·	·	·
O=c1c2c(-c3cccs3)csc2[nH]c(=S)n1-c1ccccc1	65*	·	2587*	·	82*	43*	63*	48*	42*
O=C(CN1CCN(c2ccccc2O)CC1)NCCCc1ccccc1	15	1862	1576	1537	7	4	·	·	·
CC(C)(C)C1CCc2c(sc(NC(=O)c3cccs3)c2C(=O)N2CCCCC2)C1 (configuration not stated)	2	·	1601	·	10	0	·	·	·
CC(=O)c1cccc(S(=O)(=O)N2CCN(c3nc4cc(C)cc(C)c4cc3C#N)CC2)c1	26*	·	1642	·	39*	-6	-1	-2	-4
CCN1CCCC1CNC(=O)CSc1cc(=O)n(C)c2cc(Cl)ccc12 (configuration not stated)	50*	·	2477*	·	57*	52*	39*	28*	27*
CCOCCCNC(=O)NC(=O)CN1CCN(S(=O)(=O)c2ccc3c(c2)OCCO3)CC1	-7	1744	1400	1579	-3	-7	·	·	·
COC(=O)c1cc2c(C)cc3ccc(C)cn3c-2c1C(=O)OC	26*	·	2394*	·	47*	41*	12	9	5
O=C(Nc1nc2ccc(S(=O)(=O)N3CCOCC3)cc2s1)c1cccs1	6	1809	1676	1523	3	8	·	·	·
COc1ccccc1C1CC(c2ccccc2)=NN1C(=S)Nc1ccccc1 (configuration not stated)	43*	3073*	2595*	2517*	23*	37*	70*	51*	44*
CC(C)(C)NC(=O)c1ccc(NC(=O)CSc2ccccc2)cc1	4	1802	1539	1585	5	0	·	·	·
Cc1ccc(S(=O)(=O)c2c(CO)c(-c3ccccc3)nn2C)cc1	17	1892	1327	1207	34*	10	11	16	18
SMILES	PPARg SRC1 recr	SRC1 TRFRET art	TR-FRET SRC-2 ct	SRC3 TRFRET art	PPARg SRC-3 ag	PPARg SRC-2 ag	PPARg SRC2 ag	PPARg SRC1 ag	PPARg SRC3 ag
CC(C(=O)NCCN1CCOCC1)(c1ccccc1)c1ccccc1	7	1837	1771	1655	0	0	·	·	·
O=C(Cn1ccc(C(F)(F)F)n1)N=Nc1c(O)[nH]c2ccc(Br)cc12	6	1832	1811	1934	9	8	·	·	·
CO/N=C/c1ccc(OC)c(Oc2nc(OC)cc(OC)n2)c1	-1	1654	1445	1399	0	-6	·	·	·
Cc1c2cc(O)c(=O)cc-2oc2cc(O)c(O)cc12	6	·	1651	·	27*	16	7	7	6
O=C(O)c1cc(-c2ccc(Cl)s2)nc2ccccc12	37*	3037*	2455*	2388*	22	39*	50*	35*	33*
O=C(COc1ccc2ccccc2c1)NCCNC(=O)COc1ccc2ccccc2c1	38*	·	2532*	·	47*	39*	52*	48*	34*
Cc1cc(N2C(=O)C(O)=C(C(=O)c3ccc(C)o3)C2c2cccs2)no1 (configuration not stated)	35*	·	2253*	·	45*	37*	19	13	13
N#Cc1ccc(-c2ccc(F)cc2)nc1SCC(=O)Nc1sc2c(c1C#N)CCC2	20*	·	1696	·	9	2	21	10	10
COC(=O)c1ccccc1NC(=O)N1CCN(C(=O)c2ccco2)CC1	-4	1762	1733	1495	6	-2	·	·	·
O=C(N/N=C/c1ccc([N+](=O)[O-])o1)c1cc(-c2ccc(-c3ccccc3)cc2)nc2ccccc12	7	1568	1407	1306	-3	-4	·	·	·
CCN(CC)CCCNC(=O)CSc1c2c(nc3cc(Cl)ccc13)CCCC2	33*	2550*	2152*	2400*	22	34*	26*	19	17
COc1ccccc1/C=C/C1=NC(=C\C=C/c2ccccc2)/C(=O)O1	16	1863	1610	1622	41*	12	6	5	12
O=C(CSc1ncnc2c1oc1ccccc12)Nc1nccs1	0	1953	1614	1569	3	14	·	·	·
Cc1cc(C)n(-c2ncnc3ccccc23)n1	-7	1962	1730	1567	-2	6	·	·	·
COc1ccc(-c2cn3c(C)c(C(=O)Nc4ccncc4)sc3n2)cc1	1	·	1516	·	-15	1	·	·	·
Cc1ccc(Cl)cc1-c1ccc(C=Nc2ccc(N3CCOCC3)cc2)o1	33*	2713*	2256*	2494*	27*	37*	47*	34*	28*
Cc1cc(-c2ccc(Cl)cc2)c(C#N)c(N)n1	19*	·	1825	·	19	12	3	1	0
